# Compound activity: PubChem, several laboratories
# Compounds with a hit are over-represented: about 3.3% of the library has one in this group of screens.
# PfGluPho inh – PfG6PD enzyme inhibitors, primary screen, biochemical, fluorescence intensity, uHTS. glucose-6-phosphate dehydrogenase-6-phosphogluconolactonase (Plasmodium falciparum 3D7). PfGluPho enzyme, NADPH resazurin-diaphorase fluorescence. inhibition, % at 20 µM. 0.78% of 350,000 active;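 active = inhibition reaching at least a set limit at 20 µM in the primary screen, cut at about 59% in these data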;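 note: 0% = DMSO wells with substrate and 100% = DMSO wells lacking glucose-6-phosphate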
# PRMT1 FP inh – PRMT1 methyltransferase inhibitors, primary screen, biochemical, fluorescence polarization | inhibition, % at 2.79 µM | recombinant PRMT1, activity-based probe fluorescence polarization | 1.3% of 370,000 active | Protein arginine N-methyltransferase 1 (Homo sapiens), Q99873 | AID 652257, 2013;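 active = inhibition above about 21% made by adding two undisclosed values, limit read from the data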
# MBD2 inh – inhibitors of MBD2 binding to methylated DNA, primary screen, biochemical, TR-FRET, DNA-binding domain, human; Methyl-CpG-binding domain protein 2 (Homo sapiens), Q9UBB5; MBD2 binding to methylated oligonucleotide; inhibition, % at 4.4 µM; 0.31% of 370,000 active; in the data active = inhibition above about 13%
# Target sequence (Q9UBB5 whole entry, looked up, the tested form may be a part): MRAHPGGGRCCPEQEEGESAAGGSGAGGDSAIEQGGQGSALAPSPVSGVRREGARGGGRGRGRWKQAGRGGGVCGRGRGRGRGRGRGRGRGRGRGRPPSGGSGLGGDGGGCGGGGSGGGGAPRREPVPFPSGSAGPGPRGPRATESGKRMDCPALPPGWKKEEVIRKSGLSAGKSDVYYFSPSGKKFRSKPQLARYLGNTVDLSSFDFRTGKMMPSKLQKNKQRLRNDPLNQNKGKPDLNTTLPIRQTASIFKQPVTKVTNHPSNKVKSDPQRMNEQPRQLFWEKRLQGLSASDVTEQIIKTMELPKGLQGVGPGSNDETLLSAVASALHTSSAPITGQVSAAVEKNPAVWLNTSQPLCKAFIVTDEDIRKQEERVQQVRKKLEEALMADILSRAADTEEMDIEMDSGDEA
# UHRF1 binding – UHRF1 methylated DNA binding inhibitors, primary screen, counter-screen for MBD2 inhibitor project, biochemical, TR-FRET, human UHRF1, single concentration. E3 ubiquitin-protein ligase UHRF1 (Homo sapiens), Q96T88. UHRF1 binding to methylated oligo. inhibition, % at 4.4 µM. 0.75% of 370,000 active. AID 687016, 2013; in the data active = inhibition above about 21%;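 note: UHRF1 SRA domain binding a hemimethylated CpG hairpin DNA probe; 0% = median of test compound wells and 100% = reference inhibitor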
# PfM18AAP inh – PfM18AAP inhibitors, malaria aminopeptidase, primary screen, biochemical, QFRET, recombinant enzyme | M18 aspartyl aminopeptidase (Plasmodium falciparum 3D7) | H-Glu-NHMec fluorogenic cleavage | inhibition, % at 7.35 µM | 1.2% of 290,000 active;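 active = inhibition above the campaign mean inhibition over all tested compounds plus 3 SD, cut at about 28% in these data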;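 note: 0% = plate median of test compound wells and 100% = 2 mM ZnCl2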
# Starred values were filed as active, the others as inactive; . = not tested or not shown.
SMILES,PfGluPho inh,PRMT1 FP inh,MBD2 inh,UHRF1 binding,PfM18AAP inh
CCOC(=O)C1=C(C)N(C)C(C)=C(C(=O)OCC)C1c1ccc(Cl)cc1,-4.7,-1.0,6.2,26.0*,1.7
COc1cc([N+](=O)[O-])cc(/C=C2/SC(=S)N(Cc3ccccc3)C2=O)c1O,14.0,21.1*,-0.5,-4.2,10.5
Cc1ccc(CN2CCCCC(NC(=O)c3cccc(C(F)(F)F)c3)C2=O)cc1 (stereo not drawn),.,-3.1,-0.7,0.1,.
C#CCN1CC(N(C)CCCO)CS1(=O)=O (stereo not drawn),.,-2.6,-2.8,-3.5,.
O=C(CCCc1nc2ccccc2s1)N1CCN(c2ccccc2)CC1,2.9,23.3*,5.0,-1.9,20.6
Cc1cc(-c2nnc(CCC(=O)NCC(C)c3ccccc3)o2)no1 (stereo not drawn),10.3,-2.8,-0.5,1.2,-3.1
CSc1ccc(/C=N/n2c(COc3ccccc3)n[nH]c2=S)cc1,2.6,21.7*,0.0,-0.1,0.7
Cc1sc2nc(CSCC(=O)N(C)CC(=O)Nc3ccc(F)cc3)[nH]c(=O)c2c1C,20.4,23.1*,0.9,-5.5,.
COc1ccc(/C=C/C(=O)NCCNC(=O)c2ccccc2)cc1OC,5.0,0.7,4.4,24.6*,15.7
CC(C)(C)c1nnc(N/N=C/c2cc(Br)ccc2O)n(N)c1=O,-4.7,-2.4,-7.7,-8.6,43.7*
Nc1cccc(C(=O)OCC(=O)Nc2cccc3c2C(=O)c2ccccc2C3=O)c1,4.5,7.4,2.4,-1.0,-2.2
N#C/C(=C/c1ccc(N2CCCCCC2)o1)c1ccc(F)cc1,45.3,.,.,.,-3.6
O=C(CCc1ccc(S(=O)(=O)N2CCOCC2)cc1)N/N=C/c1ccc(F)cc1F,-0.3,-3.3,2.4,0.9,-12.4
CCOC(=O)N1CCN(C(=O)C[C@@H]2C(=O)N3CCCC4=C3[C@@]2(C(=O)OC)CCCC4)CC1,.,4.9,-3.3,-1.7,.
CC(CCc1ccccc1)NC(=O)CN1CCN(Cc2ccccc2)C1=O (stereo not drawn),3.8,-1.2,-0.1,2.5,3.4
CS(=O)(=O)c1ccc(C(=O)NNC(=O)c2cc(-c3ccccc3)n[nH]2)cc1,-4.6,23.9*,-3.5,-0.5,.
O=C(O)CN1C(=O)/C(=C\c2cc(Br)ccc2OCc2ccc([N+](=O)[O-])cc2)SC1=S,-35.5,24.1*,1.6,-4.1,-12.7
CC(=O)NN1C(=O)c2ccccc2NC1c1ccccn1 (stereo not drawn),-4.1,-2.0,3.8,3.3,39.8*
CN(C)CCNC(=O)c1cccc2nc3c(ccc4ccccc43)nc12,15.3,-0.9,31.4*,-32.6,.
CCOC(=O)CC[C@@H]1CC[C@]2(CCCN(C(=O)c3ccno3)C2)O1,.,3.8,-4.1,0.2,.
CN(C)Cc1cc(C(C)(C)C)cc(C(C)(C)C)c1O,-14.1,4.0,-2.7,0.7,-3.4
c1ccc(C2CSc3ccccc3N2)cc1 (stereo not drawn),26.2,19.3,-1.7,-0.8,40.6*
OCCNc1ncnc2c1ncn2[C@H]1CN(Cc2cccs2)C[C@@H](CO)O1,.,-1.6,1.6,25.8*,.
O=C(Cn1cnc2c(NCc3ccccc3)ncnc21)NCc1ccc2[nH]ccc2c1,-6.3,5.8,5.7,23.6*,.
COc1cccc(CNS(=O)(=O)c2ccccc2Br)c1,.,-0.9,-1.1,0.7,.
SMILES,PfGluPho inh,PRMT1 FP inh,MBD2 inh,UHRF1 binding,PfM18AAP inh
C#CCCN([C@@H](CC(C)C)C(=O)OC)S(=O)(=O)c1ccc(F)cc1Br,.,-0.2,-2.2,2.0,.
CN(C)c1ccc(NC(=S)OC2CCC23CCC(c2ccccc2)CC3)cc1 (stereo not drawn),.,-0.3,-4.2,-1.4,.
COc1ccc(CC(=O)NCc2n[nH]c(=S)n2-c2cccc(Cl)c2)cc1,29.6,3.9,4.9,-0.4,19.8
COCCN1Cc2cccc(C(=O)NCc3ccc4c(c3)OCO4)c2C1=O,9.4,-0.3,5.4,-0.8,28.7*
CC[C@H](NC(=O)[C@@H](Cc1ccccc1)NC(=O)[C@H]1O[C@@H](n2ccc(=O)[nH]c2=O)[C@H](O)[C@@H]1O)c1ccccc1,.,-5.4,3.8,-2.9,.
CC1CC(C)CN(S(=O)(=O)N2CCCC(C(=O)NCc3ccccc3Cl)C2)C1 (stereo not drawn),0.4,-2.6,10.1,22.0*,-9.7
